This is part of a sample that, as a whole, favours compounds with a hit. Of some 79,000 tested, about 15% had one in any assay. Calls of active or inactive are those of the source. No stated cut-off is given here; in the data, active means growth inhibition above about 70%; inactive means the rest.
Columns and labels:
[1] = NCI Yeast Anticancer Drug Screen. Data for the rad52 strain (AID 147);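 further: 0% = growth of vehicle-treated control cultures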; details: S. cerevisiae rad52 mutant growth inhibition, active compounds read high
Summary of the method: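 Read-out: growth inhibition versus vehicle-treated controls. Cells were a DNA repair-deficient yeast strain treated with compounds.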

[2] = NCI Yeast Anticancer Drug Screen. Data for the wt1 strain (AID 149);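 further: 0% = growth of vehicle-treated wt1 cultures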; details: S. cerevisiae wt1 strain (SPY 50644) growth inhibition, active compounds read high
Summary of the method: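 Compounds are added to wt1 yeast cultures. Growth is then measured. Inhibition is expressed relative to vehicle-treated controls.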

[3] = NCI Yeast Anticancer Drug Screen. Data for the rad50EPP+ strain (AID 151);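 further: 0% = growth of vehicle-treated control cultures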; details: S. cerevisiae rad50 mutant strain, active compounds read high
Summary of the method: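 Growth inhibition read against vehicle controls in rad50EPP+ yeast, a strain altered in DNA damage repair, after compound exposure.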

[4] = NCI Yeast Anticancer Drug Screen. Data for the mgt1 strain (AID 153); details: S. cerevisiae mgt1 mutant growth inhibition, active compounds read high
Summary of the method: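 mgt1 yeast grown with test compound; read-out is growth inhibition versus vehicle-treated cultures.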

[5] = NCI Yeast Anticancer Drug Screen. Data for the rad50 strain (AID 155);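 further: 0% = growth of vehicle-only cultures of the same strain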; details: S. cerevisiae rad50 strain growth inhibition, active compounds read high
Summary of the method: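 Inhibition values express reduced yeast growth in compound-treated cultures relative to vehicle-treated controls.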

[6] = NCI Yeast Anticancer Drug Screen. Data for the mec2-1 strain (AID 157); details: S. cerevisiae mec2-1 strain, active compounds read high
Summary of the method: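 Yeast mec2-1 mutant treated with compound. Readout: growth inhibition vs vehicle controls.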

[7] = NCI Yeast Anticancer Drug Screen. Data for the rad14 strain (AID 159);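 further: 0% = growth of vehicle-treated control cultures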; details: S. cerevisiae rad14 strain growth inhibition, active compounds read high
Summary of the method: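 A mutant yeast strain defective in DNA damage repair is treated with compound; inhibition of its growth is scored against untreated, vehicle-exposed cultures.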

[8] = NCI Yeast Anticancer Drug Screen. Data for the sgs1 mgt1 strain (AID 161);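 further: 0% = growth of cultures given vehicle only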; details: S. cerevisiae sgs1 mgt1 strain, active compounds read high
Summary of the method: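 Mutant yeast exposed to compound; growth scored against vehicle-only wells.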

[9] = NCI Yeast Anticancer Drug Screen. Data for the CLN2oe strain (AID 163);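 further: 0% = growth of vehicle-only control cultures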; details: S. cerevisiae CLN2oe strain, active compounds read high
Summary of the method: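 Read-out: yeast growth inhibition, expressed relative to vehicle-only controls. The strain bears an engineered cell-cycle alteration.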

[10] = NCI Yeast Anticancer Drug Screen. Data for the cln2 rad14 strain (AID 165);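 further: 0% = growth equal to vehicle treated cultures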; details: S. cerevisiae cln2 rad14 strain, active compounds read high
Summary of the method: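 cln2 rad14 yeast strain; compound exposure; growth inhibition read vs vehicle controls.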

[11] = NCI Yeast Anticancer Drug Screen. Data for the bub3 strain (AID 167); details: S. cerevisiae bub3 mutant strain, active compounds read high
Summary of the method: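 Steps: expose the mutant yeast strain to compound; grow alongside vehicle-treated cultures; measure growth; express inhibition against the vehicle cultures.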

[12] = NCI Yeast Anticancer Drug Screen. Data for the wt2 strain (AID 169);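 further: 0% = growth of vehicle-treated yeast cultures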; details: S. cerevisiae wt2 strain growth inhibition, active compounds read high
Summary of the method: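 Read-out: growth inhibition versus vehicle-treated control cultures after compound exposure of the yeast strain.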

[13] = NCI Yeast Anticancer Drug Screen. Data for the sgs1 strain (AID 173);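 further: 0% = growth of vehicle-only control cultures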; details: S. cerevisiae sgs1 mutant, active compounds read high
Summary of the method: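 Read-out: yeast growth inhibition relative to vehicle controls, following compound exposure of a strain with a defined DNA repair/cell cycle alteration.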

[14] = NCI Yeast Anticancer Drug Screen. Data for the mlh1 rad18 strain (AID 175); details: S. cerevisiae mlh1 rad18 strain growth inhibition, active compounds read high
Summary of the method: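 Yeast w/ defined DNA-repair lesions; compound exposure; growth vs vehicle controls → % inhibition.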

[15] = NCI Yeast Anticancer Drug Screen. Data for the rad18 strain (AID 177); details: S. cerevisiae rad18 mutant growth inhibition, active compounds read high
Summary of the method: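 Readout: growth inhibition vs vehicle controls. Cells: genetically altered yeast strain, DNA repair defect.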

[16] = at 5.0 µM (retest, dose inferred, filed as 0.5)
[17] = at 50.0 µM (retest, dose inferred, filed as 5.0)

Measured: growth inhibition

O=[N+]([O-])c1cccc2nc3ccccc3c(NCCCN3CCOCC3)c12
active: [1]; at 1.2 µM 95% | [1]; at 3.7 µM 97% | [1]; at 11.0 µM 98% | [1]; at 33.0 µM 98% | [1]; at 100.0 µM 98% | [2]; at 11.0 µM 90% | [2]; at 33.0 µM 97% | [2]; at 100.0 µM 98% | [3]; at 11.0 µM 76% | [3]; at 33.0 µM 92% | [3]; at 100.0 µM 96% | [4]; at 11.0 µM 91% | [4]; at 33.0 µM 97% | [4]; at 100.0 µM 98% | [5]; at 1.2 µM 89% | [5]; at 3.7 µM 94% | [5]; [16] 85% | [5]; at 11.0 µM 96% | [5]; at 33.0 µM 97% | [5]; [17] 97% | [5]; at 50.0 µM 96% | [5]; at 100.0 µM 98% | [6]; at 1.2 µM 90% | [6]; at 3.7 µM 97% | [6]; [16] 91% | [6]; at 11.0 µM 98% | [6]; at 33.0 µM 99% | [6]; [17] 99% | [6]; at 50.0 µM 97.3% | [6]; at 100.0 µM 99% | [7]; at 1.2 µM 98% | [7]; at 3.7 µM 98% | [7]; at 11.0 µM 98% | [7]; at 33.0 µM 98% | [7]; at 100.0 µM 98% | [8]; [16] 92% | [8]; [17] 98% | [8]; at 50.0 µM 96.9% | [9]; at 11.0 µM 92% | [9]; at 33.0 µM 96% | [9]; at 100.0 µM 99% | [10]; [16] 98% | [10]; [17] 99% | [10]; at 50.0 µM 98.4% | [11]; at 33.0 µM 93% | [11]; [17] 97% | [11]; at 50.0 µM 90.1% | [11]; at 100.0 µM 98% | [12]; at 11.0 µM 76% | [12]; at 33.0 µM 96% | [12]; at 100.0 µM 98% | [13]; at 1.2 µM 91% | [13]; at 3.7 µM 94% | [13]; at 11.0 µM 96% | [13]; at 33.0 µM 97% | [13]; at 100.0 µM 98% | [14]; [16] 95% | [14]; [17] 98% | [14]; at 50.0 µM 98.2% | [15]; at 1.2 µM 96% | [15]; at 3.7 µM 96% | [15]; at 11.0 µM 97% | [15]; at 33.0 µM 97% | [15]; at 100.0 µM 99%
inactive: [2]; at 1.2 µM -8% | [2]; at 3.7 µM 38% | [3]; at 1.2 µM 19% | [3]; at 3.7 µM 46% | [4]; at 1.2 µM 16% | [4]; at 3.7 µM 43% | [9]; at 1.2 µM -7% | [9]; at 3.7 µM 46% | [11]; at 1.2 µM -14% | [11]; at 3.7 µM 0% | [11]; [16] 0% | [11]; at 11.0 µM 53% | [12]; at 1.2 µM -1% | [12]; at 3.7 µM 19%

NC1=NS(=O)(=O)N=C(N)C1=Cc1ccc([N+](=O)[O-])o1
inactive: [1]; at 1.2 µM -23% | [1]; at 3.7 µM -14% | [1]; at 11.0 µM 20% | [2]; at 1.2 µM -20% | [2]; at 3.7 µM -11% | [2]; at 11.0 µM -6% | [2]; at 33.0 µM -18% | [3]; at 1.2 µM 0% | [3]; at 3.7 µM 18% | [3]; at 11.0 µM 64% | [4]; at 1.2 µM 7% | [4]; at 3.7 µM 16% | [4]; at 11.0 µM 12% | [4]; at 33.0 µM 33% | [5]; at 1.2 µM 6% | [5]; at 3.7 µM 21% | [5]; [16] 3% | [5]; at 11.0 µM 42% | [6]; at 1.2 µM -20% | [6]; at 3.7 µM -25%
active: [1]; at 33.0 µM 82% | [1]; at 100.0 µM 97% | [2]; at 100.0 µM 98% | [3]; at 33.0 µM 88% | [3]; at 100.0 µM 97% | [4]; at 100.0 µM 99% | [5]; at 33.0 µM 78% | [5]; [17] 77% | [5]; at 50.0 µM 88% | [5]; at 100.0 µM 97%

— PubChem BioAssay (NCI)
